The text below walks through data of PubChem BioAssay (NCATS).

What all share (test): Cytotoxic Profiling of Annotated Libraries Using Quantitative High-Throughput Screening (AID 1296008); further: nearly all actives have a fitted effect of over 60% in size
Holding throughout (conditions): Five cell lines viability, CellTiter-Glo ATP luminescence, 48-72 h; max response: stronger effect = lower value
(In general: Cellular ATP, detected with luciferase, serves as a proxy for viable cell number.)

The test system of one experiment is CRL-7250. In short, it runs like this: (§1)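 Compounds were pin-transferred onto cells and incubated 48 or 72 hr at 37 degree Celsius, 95% humidity. CellTiter-Glo was added, plates sat 10 min at room temperature, then ATP-coupled luminescence was imaged as the viability read-out.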
The next experiment deals with HaCat. In short, it runs like this: as §1
The next experiment has as its system KB-3-1. In short, it runs like this:
as §1

The test system of the next experiment is NIH3T3. Summed up: as §1

Results filed as inconclusive are left out. Unmarked numbers belong to inactive results. Calls of active or inactive are those of the source. The call rests on the fitted dose curve; in most records, active means well fitted inhibition curve with a large enough effect; inconclusive means small, poorly fitted or top-dose-only effect; inactive means flat fitted curve, though single readings scatter. *1 amine or outer side, *2 acyl side, *3 side chain or, on linkers, in order; H or OH if unused. Where a SMILES comes first, the peptide text is derived from it. Bridges are numbered along the chain shown (N, C = ends). [ ]: non-standard residue; d: D form. The star is where a group is joined. pTerphenylCO(4''-OnC5H11) = CCCCCOc1ccc(-c2ccc(-c3ccc(C(=O)*)cc3)cc2)cc1; Orn(4R-OH,5R-OH) = O=C([C@H](C[C@@H](O)[C@@H](O)N[*:3])N[*:1])[*:2]; hTyr(3S-OH,4S-OH) = N[C@H](C(=O)O)[C@H](O)[C@@H](O)c1ccc(O)cc1; Pro(3S-OH,4S-Me) = C[C@H]1CN[C@H](C(=O)O)[C@H]1O; Hyp = O=C(O)[C@@H]1C[C@@H](O)CN1
On the % scale 0 is the no-effect control and ±100 the full control effect; potency means the concentration at half of the fitted maximal effect.

As for `C[C@@H](O[C@H]1OCCN(Cc2nn(P(=O)(O)O)c(=O)[nH]2)[C@H]1c1ccc(F)cc1)c1cc(C(F)(F)F)cc(C(F)(F)F)c1`, the max response in the experiment with CRL-7250 is 0.664%; in the experiment on HaCat, -1.44%; in the experiment with KB-3-1 it was 6.69%; in the experiment with NIH3T3 it was -9.38%.

For `CCCCCOc1ccc(-c2ccc(-c3ccc(C(=O)N[C@H]4C[C@@H](O)[C@@H](O)NC(=O)[C@@H]5[C@@H](O)[C@@H](C)CN5C(=O)[C@H]([C@@H](C)O)NC(=O)[C@H]([C@H](O)[C@@H](O)c5ccc(O)cc5)NC(=O)[C@@H]5C[C@@H](O)CN5C(=O)[C@H]([C@@H](C)O)NC4=O)cc3)cc2)cc1` ({pTerphenylCO(4''-OnC5H11)}-[Orn(4R-OH,5R-OH)]T[Hyp][hTyr(3S-OH,4S-OH)]T[Pro(3S-OH,4S-Me)]; lactam 1-C), the max response was 4.73% in the experiment with CRL-7250, 3.64% in the experiment on HaCat and -1.62% in the experiment on NIH3T3. Also, the compound was classed as inactive in the experiment on KB-3-1.

Take `N#Cc1cccc(C(=O)Nc2cc(-c3ccccc3)nn2-c2ccccc2)c1`: the max response with CRL-7250 is 1.2%; in the experiment with HaCat, 1.42%; in the experiment on KB-3-1 it was -17%; with NIH3T3, -3.88%.

With `Cc1ccc(CNc2ncnc3ccc(-c4ccc(CO)o4)cc23)o1`, the max response with CRL-7250 was -10.7%; with KB-3-1, 8.1%; with NIH3T3, -6.8%. For the same compound, in the experiment on HaCat, the Potency is 16400 nM (active).

In the case of `Cc1c(F)ccc(C(=O)Nc2cc([N+](=O)[O-])ccc2N2CCN(C)CC2)c1Cl`, the results for the max response with CRL-7250, in the experiment with HaCat and with NIH3T3 were 1.68%, 0.293% and 1.43%, respectively. The result with KB-3-1 was inactive.

As for `CN(C)S(=O)(=O)c1ccc(NC(=S)N2CCC(C(O)(c3ccccc3)c3ccccc3)CC2)cc1`, the compound was classed as inactive in the experiment with CRL-7250 and with NIH3T3. Moreover, the max response is 3.08% with HaCat and -18.9% with KB-3-1.

Take `COc1c(C)cc(NC(=O)c2nn(Cc3ccc(F)cc3)c3c2CN(C(=O)c2ccc[nH]2)C[C@]3(C)C(N)=O)cc1C`: the results for the max response in the experiment on CRL-7250, with HaCat and in the experiment on NIH3T3 were -1.93%, -0.617% and -14%, respectively. The outcome in the experiment with KB-3-1 was inactive.

Regarding `COc1cc2c(cc1OCCCN1CCCC1)N=C(N)C21CCC1`, the max response in the experiment with CRL-7250 is -5.27%; with HaCat it was 2.83%; with KB-3-1 it was 0.253%. Moreover, the outcome in the experiment on NIH3T3 is “inactive; activator”.

Consider `CNS(=O)(=O)c1ccccc1Nc1nc(Nc2ccc(N3CCN(C)CC3)cc2OC)ncc1Br`, for which the Potency with CRL-7250 was 1640 nM (active); in the experiment on HaCat, 3260 nM (active); with KB-3-1, 4610 nM (active); in the experiment with NIH3T3 it was 1460 nM (active).

In the case of `C/C=C(\C)C(=O)OC1C(C)C2(O)C(C=C(CO)CC3(O)C(=O)C(C)=CC32)C2C(C)(C)C12OC(C)=O` (centres undefined), the max response was -19.7% with CRL-7250, -5.6% in the experiment with HaCat, 3.13% in the experiment with KB-3-1 and -6.06% with NIH3T3.

As for `CC(=O)NCc1cccc(OC[C@@H](O)CNCCc2ccc(NS(=O)(=O)c3ccccc3)cc2)c1`, the max response is -6.68% with CRL-7250, -3.13% in the experiment with HaCat and -5.62% with KB-3-1. In addition, the compound was called inactive with NIH3T3.

As to `O=C(c1ccc(Cl)cc1)N1CCN(c2ccnc3cc(Cl)ccc23)CC1`, the max response in the experiment with CRL-7250 was 3.03%; in the experiment on HaCat it was -18.2%; in the experiment with KB-3-1, -24.7%; in the experiment with NIH3T3, -1.68%.

As for `CNCc1cc(-c2ccccc2F)n(S(=O)(=O)c2cccnc2)c1`, the max response with CRL-7250 was -3.13%; in the experiment with HaCat it was -5.62%; in the experiment with KB-3-1, -0.384%; in the experiment on NIH3T3, 0.556%.

As to `C/C(=C\CCC(C)C1=CCC2(C)OC3=C(CC12)C(=O)C(O)CC3)CO` (centres undefined), the max response is -17.6% in the experiment on CRL-7250, -38% in the experiment on HaCat, -18.5% with KB-3-1 and -0.114% in the experiment on NIH3T3.

As for `COCCN(C(=O)c1cc(OC)c(OC)c(OC)c1)c1nc(-c2ccccc2)cs1`, the max response in the experiment on CRL-7250 is -0.0444%; in the experiment on HaCat, 0.0568%; in the experiment with KB-3-1, 5.9%; with NIH3T3, 3.38%.

`C=C1CCC2[C@](C)(CCC[C@@]2(C)C=O)[C@H]1CC/C(C)=C/CO` (some centres undefined): the results for the max response in the experiment with CRL-7250, in the experiment with HaCat and in the experiment with NIH3T3 were 2.68%, 2.96% and 1.76%, respectively. Besides, the result with KB-3-1 was inactive.

As to `C=C(C(=O)O)[C@@H]1CC=C(CCC(C)=O)[C@@H](C)CC1`, the max response was -0.888% with CRL-7250, -4.33% in the experiment on HaCat, -14.7% in the experiment on KB-3-1 and -3.55% in the experiment with NIH3T3.

For the compound `COc1cc2c(c(OC)c1CC=C(C)C)C[C@H](c1ccc(O)c(CC=C(C)C)c1O)CO2`, the max response is 2.21% in the experiment with CRL-7250, -6.86% in the experiment on HaCat, -4.62% in the experiment with KB-3-1 and -5.48% in the experiment with NIH3T3.

`O=C(Nc1ccccc1Cl)c1cnc2ccc(C3CCNCC3)cn12`: the Potency in the experiment on CRL-7250 is 1030 nM (active); in the experiment on HaCat it was 1640 nM (active); in the experiment on NIH3T3, 1460 nM (active). Further, the max response in the experiment on KB-3-1 is 2.96%.

In the case of `CC(C)(C)OC(=O)c1ncn2c1C(C)(C)Nc1ccccc1-2`, in the experiment with CRL-7250, the result was inactive. The results for the max response with HaCat, with KB-3-1 and in the experiment with NIH3T3 were 2.2%, 0.574% and 0.0612%, respectively.

With `CCCCc1ccc(NS(=O)(=O)c2ccc(F)cc2)cc1`, the compound was classed as inactive with CRL-7250 and in the experiment with NIH3T3. In addition, the results for the max response in the experiment with HaCat and with KB-3-1 were -1.98% and 4.06%, respectively.
